# Reference: the supplement of paper PMC10849652
# Of roughly 7,900 targets only a part is listed; those with a hit were picked by preference. About 0.6% of all pairs of compound and target were hits.
# What was measured:
# Assay in all cases: log2 fold change, soluble protein after heating vs DMSO (PISA); higher = thermal stabilisation; K562 cells, 10 uM, 30 min; active = over 0.2 and 3.5 SD of the protein, either way, in both replicates (recomputed)
# [1] = compound: C1=CC=C(C=C1)[C@H](COC2=CC3=C(C=C2)NC(=O)N3)NC(=O)C4=CC=CN(C4=O)CC5=CC(=C(C=C5)F)F
# Outline: (§1)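 Aliquots of K562 cells (2×10^6 cells/mL) treated with 10 μM compound for 30 min were heated for 3 min over 48°C-58°C. After pooling and extraction in PBS with 0.5% NP-40 at 4°C, soluble protein from a 21,000xg, 90 min spin was quantified by TMTpro 16plex LC-MS/MS with channel sums equalised. Thermal stability is expressed against control samples, from duplicates, as a log2 fold change.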
# [2] = compound: CC1=C(SC2=C1C(=N[C@H](C3=NN=C(N32)C)CC(=O)N)C4=CC=C(C=C4)Cl)C
# Outline: as §1
# [3] = compound: CC1=C2C(=CC=C1)N=C(N(C2=O)C3=CC=CC=C3C)CN4C=NC5=C(N=CN=C54)N
# Outline: as §1
# [4] = compound: Cc1sc2c(c1C)C(c1ccc(Cl)cc1)=N[C@@H](CC(=O)OC(C)(C)C)c1nnc(C)n1-2
# Outline: as §1
# [5] = compound: c1ccc([C@@H]2C[C@H]2NC2CCNCC2)cc1
# Outline: as §1
# UniProt Q96GS6, sequence (Q96GS6 whole entry, looked up): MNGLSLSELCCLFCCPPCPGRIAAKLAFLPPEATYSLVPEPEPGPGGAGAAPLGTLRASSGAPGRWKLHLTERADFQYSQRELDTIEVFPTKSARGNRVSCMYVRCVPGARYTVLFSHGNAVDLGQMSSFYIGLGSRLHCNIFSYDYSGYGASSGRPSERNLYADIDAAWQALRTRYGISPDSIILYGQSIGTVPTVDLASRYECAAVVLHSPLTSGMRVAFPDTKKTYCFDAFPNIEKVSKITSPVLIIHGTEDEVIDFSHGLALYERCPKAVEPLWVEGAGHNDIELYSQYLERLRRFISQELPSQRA
# UniProt Q9UNA0, sequence (Q9UNA0 whole entry, looked up): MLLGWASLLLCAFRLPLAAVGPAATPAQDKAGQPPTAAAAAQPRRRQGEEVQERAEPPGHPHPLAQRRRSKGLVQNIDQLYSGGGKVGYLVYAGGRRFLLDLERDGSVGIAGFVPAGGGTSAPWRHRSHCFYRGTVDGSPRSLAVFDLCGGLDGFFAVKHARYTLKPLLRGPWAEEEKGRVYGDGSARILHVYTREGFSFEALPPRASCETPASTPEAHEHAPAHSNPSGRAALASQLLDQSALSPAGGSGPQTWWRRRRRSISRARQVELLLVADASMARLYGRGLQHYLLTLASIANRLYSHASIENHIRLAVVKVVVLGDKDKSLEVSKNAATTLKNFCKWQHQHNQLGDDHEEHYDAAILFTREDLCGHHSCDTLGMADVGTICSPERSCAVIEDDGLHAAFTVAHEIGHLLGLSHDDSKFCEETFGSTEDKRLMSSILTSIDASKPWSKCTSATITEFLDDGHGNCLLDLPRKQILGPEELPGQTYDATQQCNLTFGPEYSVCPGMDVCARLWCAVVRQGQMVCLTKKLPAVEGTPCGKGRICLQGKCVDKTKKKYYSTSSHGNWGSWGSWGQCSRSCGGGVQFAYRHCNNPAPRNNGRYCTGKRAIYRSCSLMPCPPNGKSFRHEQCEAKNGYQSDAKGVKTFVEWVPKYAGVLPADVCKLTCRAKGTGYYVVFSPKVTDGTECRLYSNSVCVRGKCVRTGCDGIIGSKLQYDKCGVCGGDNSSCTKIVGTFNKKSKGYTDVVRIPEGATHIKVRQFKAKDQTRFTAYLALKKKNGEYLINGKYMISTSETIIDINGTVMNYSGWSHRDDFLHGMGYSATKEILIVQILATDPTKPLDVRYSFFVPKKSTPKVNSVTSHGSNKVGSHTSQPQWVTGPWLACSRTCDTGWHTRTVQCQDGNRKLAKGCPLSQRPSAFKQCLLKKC
# UniProt Q8N6D5, sequence (Q8N6D5 whole entry, looked up): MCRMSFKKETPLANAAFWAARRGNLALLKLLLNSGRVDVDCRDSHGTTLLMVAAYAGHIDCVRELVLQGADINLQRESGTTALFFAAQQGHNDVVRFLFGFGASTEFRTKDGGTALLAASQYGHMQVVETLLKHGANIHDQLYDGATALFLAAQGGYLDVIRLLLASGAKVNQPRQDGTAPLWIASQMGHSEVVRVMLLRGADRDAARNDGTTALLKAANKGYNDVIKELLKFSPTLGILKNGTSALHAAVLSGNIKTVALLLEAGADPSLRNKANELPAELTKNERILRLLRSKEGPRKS
# UniProt Q9Y673, sequence (Q9Y673 whole entry, looked up): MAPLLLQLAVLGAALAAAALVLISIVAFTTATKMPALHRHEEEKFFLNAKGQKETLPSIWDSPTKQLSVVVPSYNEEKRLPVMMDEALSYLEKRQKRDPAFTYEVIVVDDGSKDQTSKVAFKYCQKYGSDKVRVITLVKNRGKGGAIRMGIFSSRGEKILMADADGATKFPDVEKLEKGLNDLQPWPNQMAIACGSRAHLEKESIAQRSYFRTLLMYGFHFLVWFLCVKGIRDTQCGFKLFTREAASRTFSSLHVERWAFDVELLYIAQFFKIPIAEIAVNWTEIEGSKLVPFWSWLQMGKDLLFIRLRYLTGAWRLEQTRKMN
# UniProt Q15059, sequence (Q15059 whole entry, looked up): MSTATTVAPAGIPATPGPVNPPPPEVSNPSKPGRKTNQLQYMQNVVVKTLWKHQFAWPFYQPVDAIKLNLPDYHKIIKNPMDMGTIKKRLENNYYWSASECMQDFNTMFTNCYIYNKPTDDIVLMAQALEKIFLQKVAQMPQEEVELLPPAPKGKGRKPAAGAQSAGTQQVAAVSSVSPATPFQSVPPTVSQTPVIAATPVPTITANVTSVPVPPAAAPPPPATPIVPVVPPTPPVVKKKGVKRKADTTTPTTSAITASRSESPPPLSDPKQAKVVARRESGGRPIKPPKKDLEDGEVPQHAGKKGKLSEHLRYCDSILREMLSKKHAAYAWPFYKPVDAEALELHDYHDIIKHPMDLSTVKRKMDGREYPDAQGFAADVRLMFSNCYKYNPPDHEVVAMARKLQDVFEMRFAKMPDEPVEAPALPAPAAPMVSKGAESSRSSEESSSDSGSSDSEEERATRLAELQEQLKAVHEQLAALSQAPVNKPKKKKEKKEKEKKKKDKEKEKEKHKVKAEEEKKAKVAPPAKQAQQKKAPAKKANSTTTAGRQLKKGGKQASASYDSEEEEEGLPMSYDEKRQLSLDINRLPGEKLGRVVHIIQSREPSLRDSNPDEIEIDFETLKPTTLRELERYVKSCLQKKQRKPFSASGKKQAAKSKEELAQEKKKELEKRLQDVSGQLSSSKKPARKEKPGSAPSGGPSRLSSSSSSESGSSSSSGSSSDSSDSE
# UniProt P15291, sequence (P15291 whole entry, looked up): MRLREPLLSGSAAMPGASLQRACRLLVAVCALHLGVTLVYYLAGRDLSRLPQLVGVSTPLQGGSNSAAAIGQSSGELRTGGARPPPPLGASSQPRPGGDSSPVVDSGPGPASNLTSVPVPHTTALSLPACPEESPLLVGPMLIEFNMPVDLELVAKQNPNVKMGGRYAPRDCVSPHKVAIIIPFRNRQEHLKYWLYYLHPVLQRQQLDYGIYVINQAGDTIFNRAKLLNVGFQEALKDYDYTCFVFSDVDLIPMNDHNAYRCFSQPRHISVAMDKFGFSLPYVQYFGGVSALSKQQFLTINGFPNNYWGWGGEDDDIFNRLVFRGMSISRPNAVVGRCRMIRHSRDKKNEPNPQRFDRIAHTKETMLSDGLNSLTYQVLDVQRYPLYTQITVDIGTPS
# UniProt Q9Y4P1, sequence (Q9Y4P1 whole entry, looked up): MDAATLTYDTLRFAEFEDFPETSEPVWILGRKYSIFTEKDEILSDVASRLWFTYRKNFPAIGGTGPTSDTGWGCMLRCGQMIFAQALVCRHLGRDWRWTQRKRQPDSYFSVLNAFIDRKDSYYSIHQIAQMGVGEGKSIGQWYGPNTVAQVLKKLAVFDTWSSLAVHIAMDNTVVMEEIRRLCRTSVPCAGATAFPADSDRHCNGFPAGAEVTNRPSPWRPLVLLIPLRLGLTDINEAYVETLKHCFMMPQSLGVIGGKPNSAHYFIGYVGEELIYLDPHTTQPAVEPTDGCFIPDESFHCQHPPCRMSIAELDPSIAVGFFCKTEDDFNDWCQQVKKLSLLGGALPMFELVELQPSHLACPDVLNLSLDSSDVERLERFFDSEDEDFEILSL
# UniProt Q7Z569, sequence (Q7Z569 whole entry, looked up): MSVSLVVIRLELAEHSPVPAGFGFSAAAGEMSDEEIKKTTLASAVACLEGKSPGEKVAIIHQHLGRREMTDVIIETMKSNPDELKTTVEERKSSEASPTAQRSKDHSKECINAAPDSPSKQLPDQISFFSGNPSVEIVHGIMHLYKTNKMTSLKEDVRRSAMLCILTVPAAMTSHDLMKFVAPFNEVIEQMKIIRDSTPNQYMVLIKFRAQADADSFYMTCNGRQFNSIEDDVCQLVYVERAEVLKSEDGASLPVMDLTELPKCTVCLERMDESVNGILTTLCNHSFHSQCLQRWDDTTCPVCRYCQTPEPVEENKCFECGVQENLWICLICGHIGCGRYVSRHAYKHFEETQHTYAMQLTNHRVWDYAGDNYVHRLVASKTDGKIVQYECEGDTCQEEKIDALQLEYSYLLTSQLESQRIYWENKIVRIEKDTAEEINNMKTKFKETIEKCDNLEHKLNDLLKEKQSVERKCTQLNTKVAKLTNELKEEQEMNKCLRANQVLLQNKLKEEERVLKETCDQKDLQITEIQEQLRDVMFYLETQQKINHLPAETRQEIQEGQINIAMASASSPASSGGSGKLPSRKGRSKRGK
# UniProt Q93050, sequence (Q93050 whole entry, looked up): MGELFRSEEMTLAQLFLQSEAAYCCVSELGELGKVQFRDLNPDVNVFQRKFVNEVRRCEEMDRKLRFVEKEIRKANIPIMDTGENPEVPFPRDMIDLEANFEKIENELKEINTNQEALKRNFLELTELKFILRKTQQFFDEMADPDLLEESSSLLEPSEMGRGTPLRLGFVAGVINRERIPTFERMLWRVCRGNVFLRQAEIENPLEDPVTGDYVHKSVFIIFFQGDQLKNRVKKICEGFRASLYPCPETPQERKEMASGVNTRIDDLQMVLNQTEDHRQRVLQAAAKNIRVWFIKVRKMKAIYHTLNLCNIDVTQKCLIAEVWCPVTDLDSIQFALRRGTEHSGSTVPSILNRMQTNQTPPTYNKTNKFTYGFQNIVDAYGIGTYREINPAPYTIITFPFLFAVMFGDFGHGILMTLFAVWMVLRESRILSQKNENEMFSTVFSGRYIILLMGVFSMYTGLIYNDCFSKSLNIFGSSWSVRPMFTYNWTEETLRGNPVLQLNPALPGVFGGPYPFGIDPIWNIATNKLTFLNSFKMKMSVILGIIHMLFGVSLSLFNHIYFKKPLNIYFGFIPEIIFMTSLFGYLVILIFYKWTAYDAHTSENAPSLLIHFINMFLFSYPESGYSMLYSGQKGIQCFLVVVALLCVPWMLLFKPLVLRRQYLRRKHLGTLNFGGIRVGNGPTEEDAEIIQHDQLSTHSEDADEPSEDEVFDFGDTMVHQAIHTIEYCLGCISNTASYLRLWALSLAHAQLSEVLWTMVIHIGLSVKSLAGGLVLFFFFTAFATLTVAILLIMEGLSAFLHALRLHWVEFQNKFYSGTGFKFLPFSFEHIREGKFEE
# UniProt P24666, sequence (P24666 whole entry, looked up): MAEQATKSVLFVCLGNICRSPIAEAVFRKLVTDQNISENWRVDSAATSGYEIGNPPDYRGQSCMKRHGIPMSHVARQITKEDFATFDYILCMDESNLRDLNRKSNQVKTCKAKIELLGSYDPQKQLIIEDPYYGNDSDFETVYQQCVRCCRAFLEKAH
Target,log2 fold change [1],log2 fold change [2],log2 fold change [3],log2 fold change [4],log2 fold change [5]
ATP6V0A1 isoform 3 (UniProt Q93050),0.115 (inactive),-0.07 (inactive),0.005 (inactive),-0.07 (inactive),-0.149 (inactive)
ABHD17A isoform 2 (UniProt Q96GS6),0.029 (inactive),0.079 (inactive),0.122 (inactive),-0.148 (inactive),-0.012 (inactive)
ATP23 (UniProt Q9Y6H3),-0.023 (inactive),-0.031 (inactive),-0.009 (inactive),-0.052 (inactive),-0.053 (inactive)
ARRDC1 (UniProt Q8N5I2),0.005 (inactive),-0.462 (active),-0.062 (inactive),-0.1 (inactive),-0.037 (inactive)
BRAP (UniProt Q7Z569),-0.058 (inactive),0.025 (inactive),0.05 (inactive),0.081 (inactive),0 (inactive)
ALG3 (UniProt Q92685),-0.061 (inactive),0.019 (inactive),0.072 (inactive),0.054 (inactive),-0.026 (inactive)
AKT2 (UniProt P31751),-0.124 (inactive),0.055 (inactive),0.061 (inactive),0.009 (inactive),-0.028 (inactive)
AKAP8L (UniProt Q9ULX6),-0.011 (inactive),-0.186 (inactive),0.054 (inactive),-0.047 (inactive),0.043 (inactive)
AGO1 (UniProt Q9UL18),-0.05 (inactive),-0.066 (inactive),-0.114 (inactive),-0.016 (inactive),0.05 (inactive)
AIP (UniProt O00170),-0.031 (inactive),0.078 (inactive),0.042 (inactive),-0.004 (inactive),-0.018 (inactive)
ATP1B3 (UniProt P54709),0.012 (inactive),0.042 (inactive),0.001 (inactive),0.002 (inactive),0.006 (inactive)
BRIP1 (UniProt Q9BX63),0.042 (inactive),-0.005 (inactive),0 (inactive),-0.042 (inactive),0.122 (inactive)
BRD3 (UniProt Q15059),0.002 (inactive),1.9 (active),0 (inactive),1.56 (active),-0.021 (inactive)
ATG4B isoform 2 (UniProt Q9Y4P1),-0.079 (inactive),0.056 (inactive),0.166 (inactive),0.188 (inactive),0.07 (inactive)
AP2B1 isoform 2 (UniProt P63010),0.023 (inactive),-0.017 (inactive),-0.016 (inactive),0.03 (inactive),-0.002 (inactive)
ALG5 (UniProt Q9Y673),-0.037 (inactive),0.1 (inactive),0.082 (inactive),-0.06 (inactive),-0.056 (inactive)
ANKRD29 (UniProt Q8N6D5),-0.012 (inactive),0.199 (inactive),0.248 (inactive),-0.029 (inactive),-0.079 (inactive)
ACP1 isoform 2 (UniProt P24666),-0.107 (inactive),-0.028 (inactive),0.004 (inactive),0.028 (inactive),0.022 (inactive)
ACSL4 (UniProt O60488),-0.08 (inactive),0.1 (inactive),0.132 (inactive),0.025 (inactive),-0.031 (inactive)
AARSD1 isoform 3 (UniProt Q9BTE6),-0.053 (inactive),-0.068 (inactive),0.039 (inactive),0.047 (inactive),0.023 (inactive)
ASNS (UniProt P08243),0.025 (inactive),0.044 (inactive),0.027 (inactive),-0.008 (inactive),-0.019 (inactive)
ADAMTS5 (UniProt Q9UNA0),0.149 (inactive),0.106 (inactive),0.152 (inactive),-0.076 (inactive),-0.028 (inactive)
B4GALT1 (UniProt P15291),0.034 (inactive),0.057 (inactive),-0.065 (inactive),-0.022 (inactive),-0.042 (inactive)
BRAF (UniProt P15056),-0.04 (inactive),0.075 (inactive),0.041 (inactive),-0.018 (inactive),-0.027 (inactive)
